Results as given in PubChem BioAssay AID1159580 (chemical genetic matrix, 2015).
Among all 5,500 compounds or so, about 2,000 (36%) were called active. Roughly 18% stayed inconclusive and do not appear here. Cut-off read from the data, not from the text of the source: active = normalized growth mostly below about 0.91 (no sharp cut-off); inconclusive = no clear call, values can overlap the other calls; inactive = mostly above about 0.92. The list shows a part of the results.

Assay: chemical genetic growth profiling, strain panel (AID 1159580);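 note: tested at 20 µM; growth read once vehicle control cultures reached saturation at 30 °C; 1 = growth at the plate median or of vehicle wells; lower values mean less growth of the strain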
Details: S. cerevisiae deletion strains, growth OD

Measured: normalized growth

COc1c(-c2coc3cc4c(cc3c2=O)CC(OC(C)=O)C(C)(C)O4)ccc2c1C=CC(C)(C)O2 (stereo not given)
inactive: locus YAL021C, strain ccr4, stronger effect = lower value 1.01 | locus YAL026C, strain drs2, stronger effect = lower value 1.04 | locus YAL030W, strain snc1, stronger effect = lower value 1.03 | locus YBL061C, strain skt5, stronger effect = lower value 1.02 | locus YBR009C, strain hhf1, stronger effect = lower value 1.02 | locus YBR023C, strain chs3, stronger effect = lower value 1.03 | locus YBR171W, strain sec66, stronger effect = lower value 1.05 | locus YBR231C, strain swc5, stronger effect = lower value 1.05 | locus YBR279W, strain paf1, stronger effect = lower value 1.03 | locus YCL011C, strain gbp2, stronger effect = lower value 1.04 | locus YCL016C, strain dcc1, stronger effect = lower value 1.03 | locus YCL061C, strain MRC1, stronger effect = lower value 1.03 | locus YCL069W, strain vba3, stronger effect = lower value 1.04 | locus YCR088W, strain abp1, stronger effect = lower value 1.04 | locus YDL005C, strain med2, stronger effect = lower value 1.04 | locus YDL040C, strain nat1, stronger effect = lower value 1.03 | locus YDR001C, strain nth1, stronger effect = lower value 1.03 | locus YDR069C, strain doa4, stronger effect = lower value 1.03 | locus YDR137W, strain rgp1, stronger effect = lower value 1.08 | locus YDR159W, strain sac3, stronger effect = lower value 1.05 | locus YDR195W, strain ref2 1.05 | locus YDR297W, strain sur2, stronger effect = lower value 1.03 | locus YDR334W, strain swr1, stronger effect = lower value 1.03 | locus YDR335W, strain msn5, stronger effect = lower value 1.03 | locus YDR392W, strain spt3, stronger effect = lower value 0.945 | locus YEL003W, strain gim4, stronger effect = lower value 1.03 | locus YEL037C, strain rad23, stronger effect = lower value 1.02 | locus YEL061C, strain CIN8 (second series), stronger effect = lower value 1.04 | locus YER015W, strain faa2, stronger effect = lower value 1.03 | locus YER016W, strain bim1, stronger effect = lower value 1.03 | locus YER111C, strain swi4, stronger effect = lower value 1.02 | locus YER155C, strain BEM2 (second series), stronger effect = lower value 1.03 | locus YFR010W, strain ubp6, stronger effect = lower value 1.03 | locus YGL167C, strain pmr1, stronger effect = lower value 1.03 | locus YGL173C, strain kem1, stronger effect = lower value 1.03 | locus YGL227W, strain vid30, stronger effect = lower value 1.04 | locus YGL240W, strain doc1, stronger effect = lower value 1.03 | locus YGL253W, strain hxk2, stronger effect = lower value 1.04 | locus YHR013C, strain ard1, stronger effect = lower value 1.03 | locus YHR027C, strain rpn1, stronger effect = lower value 1.02 | locus YHR030C, strain SLT2, stronger effect = lower value 0.961 | locus YHR079C, strain IRE1, stronger effect = lower value 0.947 | locus YHR142W, strain chs7, stronger effect = lower value 1.05 | locus YJL092W, strain hpr5, stronger effect = lower value 1.04 | locus YJL095W, strain BCK1 (second series), stronger effect = lower value 1.03 | locus YJL095W, strain BCK1, stronger effect = lower value 0.973 | locus YJL115W, strain asf1, stronger effect = lower value 1.04 | locus YJL129C, strain trk1, stronger effect = lower value 1.06 | locus YJL154C, strain vps35, stronger effect = lower value 1.03 | locus YJL164C, strain tpk1, stronger effect = lower value 1.03 | locus YJL166W, strain qcr8, stronger effect = lower value 1.03 | locus YJL187C, strain SWE1, stronger effect = lower value 1.02 | locus YJR066W, strain TOR1, stronger effect = lower value 0.973 | locus YKL160W, strain elf1, stronger effect = lower value 1.04 | locus YKR026C, strain gcn3, stronger effect = lower value 1.04 | locus YKR091W, strain srl3, stronger effect = lower value 1.02 | locus YLL001W, strain dnm1, stronger effect = lower value 1.03 | locus YLL026W, stronger effect = lower value 1.02 | locus YLL041C, strain sdh2, stronger effect = lower value 1.02 | locus YLR027C, strain aat2, stronger effect = lower value 1.03 | locus YLR113W, strain HOG1, stronger effect = lower value 0.934 | locus YLR221C, strain rsa3, stronger effect = lower value 1.03 | locus YLR258W, strain gsy2, stronger effect = lower value 1.03 | locus YLR262C, strain YPT6 (second series), stronger effect = lower value 1.07 | locus YLR320W, strain mms22, stronger effect = lower value 1.03 | locus YLR342W, strain FKS1, stronger effect = lower value 1.03 | locus YLR357W, strain rsc2, stronger effect = lower value 1.04 | locus YLR370C, strain arc18, stronger effect = lower value 1.03 | locus YLR384C, strain iki3, stronger effect = lower value 1.02 | locus YML120C, strain ndi1, stronger effect = lower value 1.03 | locus YMR058W, strain fet3, stronger effect = lower value 1.04 | locus YMR125W, strain sto1, stronger effect = lower value 1.03 | locus YMR129W, stronger effect = lower value 1.03 | locus YMR205C, strain PFK2, stronger effect = lower value 1.04 | locus YMR231W, strain pep5, stronger effect = lower value 1.03 | locus YNL071W, strain lat1, stronger effect = lower value 1.03 | locus YNL183C, strain NPR1, stronger effect = lower value 0.925 | locus YNL209W, strain ssb2, stronger effect = lower value 1.03 | locus YNL248C, strain rpa49, stronger effect = lower value 1.03 | locus YNL322C, strain KRE1 (second series), stronger effect = lower value 1.02 | locus YNR049C, strain mso1, stronger effect = lower value 1.03 | locus YOR001W, strain rrp6, stronger effect = lower value 1.02 | locus YOR070C, strain gyp1, stronger effect = lower value 1.02 | locus YOR080W, strain dia2, stronger effect = lower value 1.02 | locus YOR083W, strain WHI5, stronger effect = lower value 1.03 | locus YOR106W, strain vam3, stronger effect = lower value 1.06 | locus YOR231W, strain MKK1, stronger effect = lower value 0.957 | locus YOR265W, strain rbl2, stronger effect = lower value 1.02 | locus YOR270C, strain vph1, stronger effect = lower value 1.03 | locus YOR290C, strain snf2, stronger effect = lower value 0.999 | locus YPL051W, strain arl3, stronger effect = lower value 1.03 | locus YPL078C, strain atp4, stronger effect = lower value 1.04 | locus YPL106C, strain sse1, stronger effect = lower value 1.05 | locus YPL240C, strain hsp82, stronger effect = lower value 1.02 | locus YPL256C, strain CLN2, stronger effect = lower value 0.958
